About 83,000 compounds went through this panel and 20% of them were active in at least one assay; those are over-represented in the sample as a whole.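 A percent growth of 40 corresponds to 60% growth inhibition; 0 means no net growth; -100 means all cells died. Active threshold: below 10.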 The source made the active and inactive calls.
Assays:
Experiment in all cases: NCI-60 one-dose screen, 48 h (100 = growth as untreated, 0 = no growth, -100 = all killed)
Details in all cases: 10 µM unless noted
NCI-H23 lung = test system: NCI-H23 lung
NCI-H226 lung = test system: NCI-H226 lung
NCI-H322M lung = test system: NCI-H322M lung
HOP-62 NSCLC = test system: HOP-62 NSCLC
NCI-H460 lung = test system: NCI-H460 lung
HOP-92 NSCLC = test system: HOP-92 NSCLC
NCI-H522 lung = test system: NCI-H522 lung
A549/ATCC NSCLC = test system: A549/ATCC NSCLC
786-0 renal = test system: 786-0 renal
COLO 205 colon = test system: COLO 205 colon
DU-145 prostate = test system: DU-145 prostate
K-562 leukemia = test system: K-562 leukemia
MALME-3M melanoma = test system: MALME-3M melanoma
MDA-MB-231 breast = test system: MDA-MB-231 breast
RXF 393 renal = test system: RXF 393 renal
SF-268 CNS = test system: SF-268 CNS
SF-295 CNS = test system: SF-295 CNS
SF-539 CNS = test system: SF-539 CNS
UACC-257 melanoma = test system: UACC-257 melanoma
M14 melanoma = test system: M14 melanoma

Measured: growth

COc1cc(C[C@H]2COc3cc(O)cc(O)c3C2=O)ccc1O
active: K-562 leukemia 9.86% | SF-539 CNS 3.27% | M14 melanoma 9.16%
inactive: NCI-H23 lung 49.8% | NCI-H226 lung 101% | NCI-H322M lung 69.7% | HOP-62 NSCLC 35.4% | NCI-H460 lung 18.6% | HOP-92 NSCLC 30.9% | NCI-H522 lung 17.2% | A549/ATCC NSCLC 46% | 786-0 renal 25.6% | COLO 205 colon 106% | DU-145 prostate 43.1% | MALME-3M melanoma 62% | MDA-MB-231 breast 55.3% | RXF 393 renal 34.7% | SF-268 CNS 47.2% | SF-295 CNS 54.5% | UACC-257 melanoma 35.8%

Nc1ncnc2c1N=C(c1ccc(F)cc1)CC(c1cccc(Nc3ccnc4cc(Cl)ccc34)c1)N2 (stereo not given)
inactive: NCI-H23 lung 77.9% | NCI-H226 lung 91.5% | NCI-H322M lung 89.6% | HOP-62 NSCLC 73.5% | NCI-H460 lung 81.3% | HOP-92 NSCLC 67.8% | NCI-H522 lung 99.7% | A549/ATCC NSCLC 83.5% | 786-0 renal 61.9% | COLO 205 colon 49.8% | DU-145 prostate 85.9% | K-562 leukemia 26.7% | MALME-3M melanoma 91.1% | MDA-MB-231 breast 75.2% | RXF 393 renal 39.1% | SF-268 CNS 62% | SF-295 CNS 72.1% | SF-539 CNS 80.6% | UACC-257 melanoma 106% | M14 melanoma 72.1%

Cc1ccc(S(=O)(=O)OC[C@]23CCC(C)(C)C[C@H]2C2=CC[C@@H]4[C@@]5(C)CCCNC(C)(C)[C@@H]5CC[C@@]4(C)[C@]2(C)CC3)cc1
inactive: NCI-H23 lung 73.7% | NCI-H226 lung 81.8% | NCI-H322M lung 79.7% | HOP-62 NSCLC 78.1% | HOP-92 NSCLC 41.8% | NCI-H522 lung 62% | A549/ATCC NSCLC 34.6% | 786-0 renal 34.7% | DU-145 prostate 37.9% | MALME-3M melanoma 95.8% | MDA-MB-231 breast 45.6% | RXF 393 renal 67.9% | SF-268 CNS 69.6% | SF-295 CNS 104% | SF-539 CNS 74.8% | UACC-257 melanoma 97.4% | M14 melanoma 80.7%
active: NCI-H460 lung -60.2% | COLO 205 colon -66.5% | K-562 leukemia -20%

Nc1nc(N)c2c(n1)NC(c1cccc(Nc3ccnc4cc(C(F)(F)F)ccc34)c1)CC(c1ccc3c(c1)OCO3)=N2 (stereo not given)
inactive: NCI-H23 lung 82.4% | NCI-H226 lung 97.7% | NCI-H322M lung 96.2% | HOP-62 NSCLC 65.7% | NCI-H460 lung 58.8% | HOP-92 NSCLC 54.4% | NCI-H522 lung 42.2% | A549/ATCC NSCLC 60.3% | 786-0 renal 72.6% | COLO 205 colon 66.2% | DU-145 prostate 86.9% | K-562 leukemia 16.1% | MALME-3M melanoma 72.5% | MDA-MB-231 breast 86.1% | RXF 393 renal 52.2% | SF-268 CNS 68.2% | SF-295 CNS 80% | SF-539 CNS 95.4% | UACC-257 melanoma 77.7% | M14 melanoma 67.3%

O=S(Nc1ccccc1)c1ccc(Cl)cc1 (stereo not given)
inactive: NCI-H23 lung 105% | NCI-H226 lung 99.9% | NCI-H322M lung 104% | HOP-62 NSCLC 92% | NCI-H460 lung 95.1% | HOP-92 NSCLC 103% | NCI-H522 lung 82.8% | A549/ATCC NSCLC 78.9% | 786-0 renal 103% | COLO 205 colon 102% | DU-145 prostate 116% | K-562 leukemia 94.6% | MALME-3M melanoma 108% | MDA-MB-231 breast 103% | RXF 393 renal 99.2% | SF-268 CNS 100% | SF-295 CNS 107% | SF-539 CNS 102% | UACC-257 melanoma 86.2% | M14 melanoma 99.2%

CCOC(=O)/C(=C(/C)NCC(C)C)c1cc(O)c(O)c2c(C)cc(=O)[nH]c12
inactive: NCI-H23 lung 51.4% | NCI-H226 lung 71.9% | NCI-H322M lung 62.5% | HOP-62 NSCLC 38.2% | NCI-H460 lung 23.1% | HOP-92 NSCLC 40.2% | NCI-H522 lung 26.8% | A549/ATCC NSCLC 45.2% | 786-0 renal 47.4% | COLO 205 colon 99.7% | DU-145 prostate 64.5% | K-562 leukemia 24.5% | MALME-3M melanoma 53.8% | MDA-MB-231 breast 61.3% | RXF 393 renal 83% | SF-268 CNS 24.1% | SF-295 CNS 52.3% | SF-539 CNS 35.7% | UACC-257 melanoma 83.5% | M14 melanoma 53.3%

COCCn1cc(-c2csc(-c3c[nH]c4ccccc34)n2)c2cccnc21
active: NCI-H522 lung -33.6% | COLO 205 colon -8.68%
inactive: NCI-H23 lung 42.2% | NCI-H226 lung 60.9% | NCI-H322M lung 61% | HOP-62 NSCLC 38.2% | NCI-H460 lung 18.8% | HOP-92 NSCLC 55.5% | A549/ATCC NSCLC 25% | 786-0 renal 43.5% | DU-145 prostate 62.3% | K-562 leukemia 18.1% | MALME-3M melanoma 52.3% | MDA-MB-231 breast 35% | RXF 393 renal 72.2% | SF-268 CNS 50.1% | SF-295 CNS 25.8% | SF-539 CNS 43.5% | UACC-257 melanoma 45.9% | M14 melanoma 18.6%

COc1ccc2c(c1)CC[C@@H]1[C@@H]2CC[C@]2(C)C3C(=CC(COC(C)=O)C4C(=O)N(c5ccc(Cl)cc5)C(=O)C43)C[C@@H]12 (stereo not given in full)
inactive: NCI-H23 lung 91.8% | NCI-H226 lung 97.3% | NCI-H322M lung 107% | HOP-62 NSCLC 98.4% | NCI-H460 lung 110% | HOP-92 NSCLC 90.7% | NCI-H522 lung 89.9% | A549/ATCC NSCLC 110% | 786-0 renal 111% | COLO 205 colon 118% | DU-145 prostate 106% | K-562 leukemia 52.4% | MALME-3M melanoma 101% | MDA-MB-231 breast 103% | RXF 393 renal 110% | SF-268 CNS 91.7% | SF-295 CNS 105% | SF-539 CNS 114% | UACC-257 melanoma 109% | M14 melanoma 98.8%

C=C(C)[C@@H]1CC[C@]2(C(=O)Nc3ccccn3)CC[C@]3(C)[C@H](CC[C@@H]4[C@@]5(C)CCCNC(C)(C)[C@@H]5CC[C@]43C)[C@@H]12
inactive: NCI-H23 lung 19.5% | NCI-H226 lung 43.3% | NCI-H322M lung 65.5% | HOP-62 NSCLC 30.4% | HOP-92 NSCLC 41.8% | NCI-H522 lung 12.6% | A549/ATCC NSCLC 23.1% | 786-0 renal 33.9% | DU-145 prostate 34.8% | MDA-MB-231 breast 49.9% | RXF 393 renal 51.3% | SF-268 CNS 39.8% | SF-295 CNS 44.4% | SF-539 CNS 34.1% | M14 melanoma 26.6%
active: NCI-H460 lung -40.3% | COLO 205 colon -62.2% | K-562 leukemia -1.45% | MALME-3M melanoma -2.67% | UACC-257 melanoma 9.84%

O=C1OCC2=C1C(c1ccccc1)c1cc3c(cc1N2CCO)OCCO3 (stereo not given)
inactive: NCI-H23 lung 30.9% | NCI-H226 lung 15.8% | NCI-H322M lung 48.7% | HOP-62 NSCLC 27.3% | HOP-92 NSCLC 44.5% | A549/ATCC NSCLC 23.6% | 786-0 renal 20.8% | K-562 leukemia 10.5% | MALME-3M melanoma 67.1% | MDA-MB-231 breast 14.2% | RXF 393 renal 10.8% | SF-268 CNS 32.1% | UACC-257 melanoma 47.3%
active: NCI-H460 lung 5.36% | NCI-H522 lung -47.4% | COLO 205 colon -47.6% | DU-145 prostate -9.9% | SF-295 CNS 0.89% | SF-539 CNS -22.7% | M14 melanoma -21.8%

CCCCCCCCn1ccc2cc(NC(=O)CN=[N+]=[N-])ccc21
inactive: NCI-H23 lung 102% | NCI-H226 lung 95.4% | NCI-H322M lung 102% | HOP-62 NSCLC 114% | NCI-H460 lung 107% | HOP-92 NSCLC 111% | NCI-H522 lung 88.3% | A549/ATCC NSCLC 100% | 786-0 renal 94.1% | COLO 205 colon 118% | DU-145 prostate 108% | K-562 leukemia 93.5% | MALME-3M melanoma 109% | MDA-MB-231 breast 101% | RXF 393 renal 104% | SF-268 CNS 97.9% | SF-295 CNS 100% | SF-539 CNS 106% | UACC-257 melanoma 103% | M14 melanoma 109%

CC(C)NS(=O)(=O)/N=C1\NC(=O)NC1=C(Cl)Cl
inactive: NCI-H23 lung 101% | NCI-H226 lung 95.3% | NCI-H322M lung 103% | HOP-62 NSCLC 101% | NCI-H460 lung 99.2% | HOP-92 NSCLC 122% | NCI-H522 lung 54.2% | A549/ATCC NSCLC 94% | 786-0 renal 110% | COLO 205 colon 113% | DU-145 prostate 104% | K-562 leukemia 91.3% | MALME-3M melanoma 99.9% | MDA-MB-231 breast 116% | RXF 393 renal 112% | SF-268 CNS 91.3% | SF-295 CNS 103% | SF-539 CNS 96% | UACC-257 melanoma 76.8% | M14 melanoma 97.2%

C[C@@H]1CN(c2cnc(C(=O)Nc3cc(F)cc4cccnc34)cn2)C[C@H](C)N1
inactive: NCI-H23 lung 63% | NCI-H226 lung 44.8% | NCI-H322M lung 93.1% | HOP-62 NSCLC 83.8% | NCI-H460 lung 88.9% | HOP-92 NSCLC 46% | NCI-H522 lung 51.7% | A549/ATCC NSCLC 94.6% | 786-0 renal 60.6% | COLO 205 colon 13% | DU-145 prostate 84.1% | K-562 leukemia 28.5% | MALME-3M melanoma 65.2% | MDA-MB-231 breast 37.7% | RXF 393 renal 39.8% | SF-268 CNS 88.1% | SF-295 CNS 101% | SF-539 CNS 94.7% | UACC-257 melanoma 41.4% | M14 melanoma 73.9%

CSc1ccc2c3c(n(CCCn4ccnc4)c(=O)c2c1)-c1ccccc1C3=O
active: SF-539 CNS 4.89%
inactive: NCI-H23 lung 30.7% | NCI-H226 lung 69.2% | NCI-H322M lung 71.7% | HOP-62 NSCLC 34.7% | NCI-H460 lung 11.5% | HOP-92 NSCLC 83.2% | NCI-H522 lung 19.3% | A549/ATCC NSCLC 47.9% | 786-0 renal 20.4% | COLO 205 colon 57.9% | DU-145 prostate 28.5% | K-562 leukemia 35.6% | MALME-3M melanoma 87.8% | MDA-MB-231 breast 91.4% | RXF 393 renal 46.3% | SF-268 CNS 31.7% | SF-295 CNS 12.1% | UACC-257 melanoma 71% | M14 melanoma 26.6%
